Screens: PubChem, National Center for Advancing Translational Sciences (NCATS)
Most compounds without a hit are left out; they make up all but 12% or so of the library.
HP1b chromo inh: HP1-beta chromodomain-methylated histone interaction inhibition | Potency, µM (top dose mostly 114 µM), actives largely listed as inhibitors | AlphaScreen HP1-beta / biotin-H3K9me3 peptide binding | hit rate 0.56% among 390,000 | AID 540317; further: nearly all actives have a fitted effect of over 70% in size
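AlphaScreen: HP1-beta (50 nM) preformed 30 min with biotin-H3(1-18)K9me3 peptide (50 nM) in PBS pH 7.4, 0.01% Tween-20. Compound added for 30 min at RT, then streptavidin donor/nickel chelate acceptor beads (10 ug/mL) for 30 min.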
PI5P4Ka inh: blocks human PI5P4K alpha kinase activity; P48426; PI5P4Kalpha enzyme, ADP-Glo luminescence, 60 min; hits give low values; max response, %; hit rate 1.2% among 330,000; AID 652105; active means max response of -50% or lower; inconclusive means between -30% and -50%; inactive means -30% or higher; further: value at the top dose of about 77 µM
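PI5P4Kalpha ADP-Glo assay; 5 microM ATP final; 60 min RT reaction; HEPES pH 7.4/EGTA/CHAPS, 5% DMSO; controls lacking substrate or enzyme; luminescent end-point.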
G9a block: blocks human histone lysine methyltransferase G9a. Q96KQ7. G9a H3K9 monomethylation, AlphaScreen, 2 h. Potency, µM (top dose mostly 102 µM), most hits filed as inhibitors. hit rate 8.8% among 350,000. AID 504332; further: nearly all actives have a fitted effect of over 75% in size
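Quantitative HTS format: methyltransferase activity on a biotin-tagged H3K9 peptide is measured by AlphaScreen, using a rabbit anti-monomethyl-H3K9 antibody with streptavidin donor and anti-IgG acceptor beads. Final levels are 20 nM enzyme, 500 nM peptide, 20 uM SAM; 2 h RT.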
BAZ2B inh: blocks human BAZ2B; Q9UIF8; hit rate 4.4% among 360,000; AlphaScreen BAZ2B-H3K14Ac peptide displacement; Potency, µM (top dose mostly 114 µM), usual class: inhibitors; AID 504333; further: nearly all actives have a fitted effect of over 60% in size
Target sequence (Q9UIF8 whole entry, looked up): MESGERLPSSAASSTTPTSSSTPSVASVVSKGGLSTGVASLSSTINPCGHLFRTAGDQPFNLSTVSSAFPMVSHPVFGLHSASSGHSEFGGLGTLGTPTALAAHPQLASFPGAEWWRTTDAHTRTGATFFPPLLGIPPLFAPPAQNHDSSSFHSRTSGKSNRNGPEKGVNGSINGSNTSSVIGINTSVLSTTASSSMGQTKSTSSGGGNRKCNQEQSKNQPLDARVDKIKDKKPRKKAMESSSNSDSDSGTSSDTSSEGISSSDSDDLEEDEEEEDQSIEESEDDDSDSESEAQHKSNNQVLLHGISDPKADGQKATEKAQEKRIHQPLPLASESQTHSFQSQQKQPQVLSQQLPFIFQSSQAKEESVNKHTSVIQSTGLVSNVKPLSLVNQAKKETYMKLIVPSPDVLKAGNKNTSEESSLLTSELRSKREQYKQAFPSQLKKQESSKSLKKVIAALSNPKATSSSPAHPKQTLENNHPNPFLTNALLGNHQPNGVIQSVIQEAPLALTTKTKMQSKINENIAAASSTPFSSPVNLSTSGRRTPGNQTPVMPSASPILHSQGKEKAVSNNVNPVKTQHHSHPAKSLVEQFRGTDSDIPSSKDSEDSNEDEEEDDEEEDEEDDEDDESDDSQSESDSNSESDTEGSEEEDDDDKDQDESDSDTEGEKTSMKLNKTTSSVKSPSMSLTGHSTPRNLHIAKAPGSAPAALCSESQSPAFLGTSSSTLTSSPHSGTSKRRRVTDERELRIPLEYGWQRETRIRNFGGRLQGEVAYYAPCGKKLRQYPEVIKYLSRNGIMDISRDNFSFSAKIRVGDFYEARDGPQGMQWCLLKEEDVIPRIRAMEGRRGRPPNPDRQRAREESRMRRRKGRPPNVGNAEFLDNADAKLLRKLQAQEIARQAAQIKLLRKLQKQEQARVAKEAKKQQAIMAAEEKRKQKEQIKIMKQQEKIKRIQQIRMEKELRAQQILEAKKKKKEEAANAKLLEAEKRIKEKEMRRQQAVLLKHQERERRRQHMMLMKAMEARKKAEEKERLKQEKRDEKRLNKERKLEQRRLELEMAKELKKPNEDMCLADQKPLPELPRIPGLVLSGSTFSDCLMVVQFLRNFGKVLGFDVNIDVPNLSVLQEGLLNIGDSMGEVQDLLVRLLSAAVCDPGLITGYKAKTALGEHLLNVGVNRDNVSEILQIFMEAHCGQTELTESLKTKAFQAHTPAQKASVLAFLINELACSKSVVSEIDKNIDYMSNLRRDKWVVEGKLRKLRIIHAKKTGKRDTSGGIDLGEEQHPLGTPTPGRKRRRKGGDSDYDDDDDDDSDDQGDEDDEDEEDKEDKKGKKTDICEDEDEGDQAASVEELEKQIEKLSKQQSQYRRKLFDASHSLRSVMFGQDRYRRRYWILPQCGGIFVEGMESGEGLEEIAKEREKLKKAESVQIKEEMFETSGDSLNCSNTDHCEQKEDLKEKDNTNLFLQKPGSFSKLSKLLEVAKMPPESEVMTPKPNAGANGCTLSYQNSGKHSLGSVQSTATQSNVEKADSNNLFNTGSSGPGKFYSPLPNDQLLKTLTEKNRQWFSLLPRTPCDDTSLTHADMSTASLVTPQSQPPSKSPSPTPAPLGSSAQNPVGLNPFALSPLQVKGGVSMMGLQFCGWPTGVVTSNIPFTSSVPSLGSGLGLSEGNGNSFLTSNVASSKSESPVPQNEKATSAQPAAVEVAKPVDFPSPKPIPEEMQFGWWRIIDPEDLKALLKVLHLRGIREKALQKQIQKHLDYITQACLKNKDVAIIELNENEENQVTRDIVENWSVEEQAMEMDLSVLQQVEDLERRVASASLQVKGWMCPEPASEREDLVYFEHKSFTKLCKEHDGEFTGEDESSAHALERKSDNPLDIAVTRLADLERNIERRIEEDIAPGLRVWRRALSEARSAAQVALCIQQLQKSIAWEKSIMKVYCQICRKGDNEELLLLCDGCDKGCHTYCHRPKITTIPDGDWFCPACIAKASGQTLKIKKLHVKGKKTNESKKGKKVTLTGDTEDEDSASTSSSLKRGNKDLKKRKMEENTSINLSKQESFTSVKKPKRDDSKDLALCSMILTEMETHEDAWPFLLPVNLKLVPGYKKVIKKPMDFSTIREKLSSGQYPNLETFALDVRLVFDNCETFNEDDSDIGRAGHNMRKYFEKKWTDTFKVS
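Complex of BAZ2B and biotin-H3K14Ac (50 nM apiece) forms over 30 min at RT, then faces library compounds up to 110 uM for another 30 min; AlphaScreen beads added, 20 min dark incubation, luminescence read.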
JMJD2A Tudor inh: JMJD2A Tudor domain (human) inhibition; hit rate 4.4% among 390,000; Potency, µM (highest dose often 114 µM), hits mostly inhibitors; O75164; AID 504339; AlphaScreen JMJD2A-Tudor / H3K4me3 peptide binding; further: nearly all actives have a fitted effect of over 50% in size
PLK1 PBD inh: PLK1 (human) polo-box domain binding inhibition. P53350. Plk1 PBD binding of FITC phosphopeptide, fluorescence polarization. Potency, µM, actives largely listed as inhibitors. hit rate 2.8% among 360,000. AID 720504; further: series mostly up to about 57 µM; nearly all actives have a fitted effect of over 65% in size
Numbers stand for hits; ! = not confirmed by another sample; [ ] = dose if it differs, or a comment. Unless noted, the call rests on the fitted dose curve; in most records, active means well fitted curve in the direction sought with a large enough effect; inconclusive means small, poorly fitted or top-dose-only effect, or another doubt; inactive means no such curve, though single readings can be large; an effect the other way counts as inactive or inconclusive.

What do the screens show for `COc1ccc(C2=NN(S(C)(=O)=O)C(c3cccs3)C2)cc1OC` (stereo not given)?
HP1b chromo inh: inactive; PI5P4Ka inh: inactive; G9a block: inactive; BAZ2B inh: inactive; JMJD2A Tudor inh: inactive; PLK1 PBD inh: inactive

Results for CCOc1ccc(CCNC(=O)c2ccc(CSCc3ccccc3C)o2)cc1OCC ?
HP1b chromo inh: inactive; G9a block: inconclusive; BAZ2B inh: inactive; JMJD2A Tudor inh: inactive

How did COc1cc2cc(CNc3ccc(C)cc3)c(=O)n(CC(=O)Nc3ccc(C(C)C)cc3)c2cc1OC do in these assays?
HP1b chromo inh: inactive; G9a block: inconclusive; BAZ2B inh: inactive; JMJD2A Tudor inh: inactive

Results for CN(C)c1nc(F)c(F)c(S(=O)(=O)c2ccccc2)c1F ?
HP1b chromo inh: inactive; PI5P4Ka inh: inactive; G9a block: inactive; BAZ2B inh: inactive; JMJD2A Tudor inh: inactive; PLK1 PBD inh: inactive

How did O=[N+]([O-])c1ccccc1/C=C/CN1CCN(Cc2ccc3c(c2)OCO3)CC1 do in these assays?
HP1b chromo inh: inconclusive; PI5P4Ka inh: inactive; BAZ2B inh: inconclusive; JMJD2A Tudor inh: 22µM; PLK1 PBD inh: inactive

What do the screens show for `COc1ccccc1N1CCN(C(=O)CCNC(=O)c2ccco2)CC1`?
HP1b chromo inh: inactive; PI5P4Ka inh: inactive; G9a block: inactive; BAZ2B inh: inactive; JMJD2A Tudor inh: inactive; PLK1 PBD inh: inactive

Results for CC(C)=CCc1c2c(c3occ(-c4ccc(O)cc4)c(=O)c3c1O)C=CC(C)(C)O2 ?
HP1b chromo inh: inactive; PI5P4Ka inh: inactive; G9a block: 20µM!; BAZ2B inh: inconclusive; JMJD2A Tudor inh: inconclusive; PLK1 PBD inh: inactive

Results for CC1=C(C(=O)OCc2ccc([N+](=O)[O-])cc2)N2C(=O)C(NC(=O)Cc3ccccc3)C2SC1 (stereo not given) ?
HP1b chromo inh: inactive; PI5P4Ka inh: inactive; G9a block: inconclusive; BAZ2B inh: inactive; JMJD2A Tudor inh: inactive; PLK1 PBD inh: inactive

What do the screens show for `ON=Cc1cccn1-c1ccccc1`?
HP1b chromo inh: inactive; G9a block: inactive; BAZ2B inh: 50.1µM; JMJD2A Tudor inh: inactive; PLK1 PBD inh: inactive

What do the screens show for `CC(C)C[C@H]1CNC(=O)C(=O)N1C[C@@H]1CCCN1C[C@H](CC(C)C)N1C[C@H](Cc2ccc(O)cc2)N(CCc2ccccc2)C(=O)C1=O`?
PI5P4Ka inh: inactive; PLK1 PBD inh: inactive

How did O=C1CCCC2(O)C1C(c1cccc(Br)c1)NC(=O)N2Cc1ccccc1 (stereo not given) do in these assays?
HP1b chromo inh: inactive; PI5P4Ka inh: inactive; G9a block: 45µM; BAZ2B inh: inactive; JMJD2A Tudor inh: inactive; PLK1 PBD inh: inactive

Results for O=[N+]([O-])c1ccc(NC2CCCC2)cc1 ?
HP1b chromo inh: inactive; PI5P4Ka inh: inactive; G9a block: inactive; BAZ2B inh: inactive; JMJD2A Tudor inh: inactive; PLK1 PBD inh: inactive

Results for O=C(Nc1nnc(SCc2ccc(F)cc2)s1)c1ccccn1 ?
HP1b chromo inh: inactive; PI5P4Ka inh: inactive; G9a block: 50µM; BAZ2B inh: 25µM; JMJD2A Tudor inh: 28µM; PLK1 PBD inh: inactive

How did c1ccc(-n2cnnc2SCc2cn3ccsc3n2)cc1 do in these assays?
HP1b chromo inh: inactive; G9a block: inconclusive; BAZ2B inh: inactive; JMJD2A Tudor inh: inactive; PLK1 PBD inh: inactive

What do the screens show for `O=[N+]([O-])c1ccccc1NC(=S)N/N=C/c1ccc(O)c(O)c1`?
HP1b chromo inh: 8.9µM; PI5P4Ka inh: -63; BAZ2B inh: 10µM; JMJD2A Tudor inh: inconclusive; PLK1 PBD inh: 12µM

What do the screens show for `COc1ccc(C(=O)CSc2nnc3ccccn23)cc1OC`?
HP1b chromo inh: inactive; PI5P4Ka inh: inactive; G9a block: inactive; BAZ2B inh: inactive; JMJD2A Tudor inh: inactive; PLK1 PBD inh: inactive

How did CCc1ccccc1NC(=S)Nn1cnnc1 do in these assays?
G9a block: 10µM; BAZ2B inh: inactive

How did O=C(NCc1ccccc1Br)c1ccc2c(c1)nc1n2CCOC1 do in these assays?
HP1b chromo inh: inactive; G9a block: inactive; BAZ2B inh: inactive; JMJD2A Tudor inh: inactive

How did CC1CCc2c(sc3nnn(Cc4ccccc4Cl)c(=O)c23)C1 (stereo not given) do in these assays?
HP1b chromo inh: inactive; G9a block: inactive; BAZ2B inh: inactive; JMJD2A Tudor inh: inactive

Results for CC(=O)Nc1ccc(SCCN2CCN(CC(C)C)CCC2=O)cc1 ?
HP1b chromo inh: inactive; JMJD2A Tudor inh: inactive

How did O=C(/C=C/c1ccco1)NCCc1ccccc1 do in these assays?
HP1b chromo inh: inactive; PI5P4Ka inh: inactive; G9a block: 44.7µM; BAZ2B inh: inactive; JMJD2A Tudor inh: inactive; PLK1 PBD inh: inactive

What do the screens show for `CC1=NN(c2nc3ccccc3[nH]2)C(=O)/C1=C/N(C)C`?
HP1b chromo inh: inactive; PI5P4Ka inh: inactive; G9a block: inactive; BAZ2B inh: 22µM; JMJD2A Tudor inh: 56µM; PLK1 PBD inh: inactive

Results for CN(CCNC(=O)c1ccc(/C=N/O)nc1)Cc1ccccc1 ?
HP1b chromo inh: inactive; PI5P4Ka inh: inactive; G9a block: 25µM; BAZ2B inh: inconclusive; JMJD2A Tudor inh: 8.9µM; PLK1 PBD inh: inactive

Results for [O-]/C(=C(\C(=S)NCCN1CCOCC1)[n+]1ccccc1)c1ccc(Cl)s1 ?
HP1b chromo inh: inactive; PI5P4Ka inh: inactive; G9a block: 25.1µM; BAZ2B inh: inconclusive; JMJD2A Tudor inh: inactive; PLK1 PBD inh: inactive

What do the screens show for `CC(=O)N(CC(=O)Nc1nn(-c2ccccc2)nc1C(N)=O)Cc1ccccc1`?
HP1b chromo inh: inactive; G9a block: inactive; BAZ2B inh: inactive; JMJD2A Tudor inh: inactive; PLK1 PBD inh: inactive

How did Cc1ccc(C)c(N(Cc2cc3ccc(C)cc3[nH]c2=O)C(=O)c2ccco2)c1 do in these assays?
HP1b chromo inh: inactive; PI5P4Ka inh: inactive; G9a block: inactive; BAZ2B inh: inactive; JMJD2A Tudor inh: inactive; PLK1 PBD inh: inactive

Results for Cc1c(N=Cc2cc(Br)cc(Br)c2O)cccc1C(=O)O ?
HP1b chromo inh: inactive; PI5P4Ka inh: -58; G9a block: inactive; BAZ2B inh: inactive; JMJD2A Tudor inh: inactive; PLK1 PBD inh: inconclusive

Results for CC(Oc1ccc(Cl)cc1Cl)C(=O)Nc1ccc(O)cc1 (stereo not given) ?
HP1b chromo inh: inactive; PI5P4Ka inh: inactive; G9a block: 25µM; BAZ2B inh: 50µM; JMJD2A Tudor inh: inactive[11.4 µM]; PLK1 PBD inh: inactive

What do the screens show for `CC(CN1CCN(C)CC1)OC(=O)c1ccccc1Cl` (stereo not given)?
HP1b chromo inh: inactive; PI5P4Ka inh: inactive; G9a block: 50µM; BAZ2B inh: inconclusive; JMJD2A Tudor inh: 79µM; PLK1 PBD inh: inconclusive
